Hits are enriched below; roughly 3.5% of the tested compounds scored in any of these assays.
Rv3671c inh: Rv3671c serine protease inhibitors, primary screen, biochemical, fluorescence polarization, M. tuberculosis H37Rv | inhibition, % at 5.96 µM | P9WHR9 | hit rate 0.048% among 320,000; in the data active = inhibition above about 38%;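 also: extracellular domain of Rv3671c used as enzyme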
FBA Mtb inh: Mtb FBA enzyme inhibitors, primary screen, biochemical, fluorescence, strain H37Rv. Fructose-bisphosphate aldolase (Mycobacterium tuberculosis (strain ATCC 25618 / H37Rv)), …. purified M. tuberculosis FBA, fluorescence read-out. inhibition, % at 1 µM. hit rate 2.3% among 360,000; in the data active = inhibition above about 27%
Target sequence (P9WQA3 whole entry, looked up): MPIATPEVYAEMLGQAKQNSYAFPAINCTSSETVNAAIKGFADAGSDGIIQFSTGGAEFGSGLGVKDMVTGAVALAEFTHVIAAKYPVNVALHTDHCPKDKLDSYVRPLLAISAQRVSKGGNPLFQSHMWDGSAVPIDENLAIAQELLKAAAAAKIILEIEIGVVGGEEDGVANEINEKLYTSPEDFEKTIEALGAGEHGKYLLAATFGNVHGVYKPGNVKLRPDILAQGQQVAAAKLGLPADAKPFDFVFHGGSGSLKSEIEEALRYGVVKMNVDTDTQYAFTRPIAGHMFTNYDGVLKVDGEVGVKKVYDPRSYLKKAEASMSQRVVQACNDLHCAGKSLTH
GDH-TPI inh: GDH-TPI coupling enzyme inhibitors, primary screen, artefact control for M. tuberculosis FBA inhibitor project, biochemical, absorbance, full deck; GDH-TPI coupled enzyme counterscreen, NADH absorbance; inhibition, % at 4.8 µM; hit rate 1.2% among 360,000; AID 588335, 2011; in the data active = inhibition above about 30%
Mtb UGM inh: M. tuberculosis UGM enzyme inhibitors, primary screen, biochemical, fluorescence polarization, single point | UDP-galactopyranose mutase (Mycobacterium tuberculosis (strain ATCC 25618 / H37Rv)), … | purified UGM, fluorescence polarization probe displacement | inhibition, % at 10 µM | hit rate 0.06% among 320,000 | AID 504406, 2011; in the data active = inhibition above about 10%, passing the limit was not always enough
Of the large screens only hits and unclear results are named; the others gave an inactive call.

CCOC(=O)c1nc2sc3c(c2c(=O)[nH]1)CCCC3	FBA Mtb inh 181.0
COc1ccc(-c2cc(=O)c3c(O)cc(OC4OC(COC5OC(C)C(O)C(O)C5O)C(O)C(O)C4O)cc3o2)cc1O (centres undefined)	GDH-TPI inh 42
Cc1cc(OCC(=O)NC2CC(C)(C)NC(C)(C)C2)c2c(C)c(C)c(=O)oc2c1	FBA Mtb inh 131.2
CCCCOc1ccccc1C(=O)NCC(=O)O	none
Cc1nc2ccccn2c1C(=O)NC1CCCCC1	none
CCOc1ccc2nc(NCCCNC(=O)c3cc(OC)c(OC)c(OC)c3)c(C#N)cc2c1	none
COc1ccc(C2C(C#N)=C(N)Oc3cccc(O)c32)cc1 (centres undefined)	none
O=C(COc1ccccc1[N+](=O)[O-])N/N=C/C=C/c1ccco1	GDH-TPI inh 49
Cc1cccc(N2CN=c3s/c(=C\c4ccccn4)c(=O)n3C2)c1	GDH-TPI inh 64
CCOC(=O)c1c(NC(=O)CN2C(=O)C(=O)N(C(C)C)C2=O)sc(C)c1CC	none
O=[N+]([O-])c1cccc(COc2ncnc3cc([N+](=O)[O-])ccc23)c1	GDH-TPI inh 35
Cn1c(C(=O)NC2CCCCC2)cc2c(=O)n3ccccc3nc21	FBA Mtb inh 114
CCCN(CC(=O)Nc1ccccc1C)C(=O)CCCc1c[nH]c2ccccc12	none
CS(=O)(=O)c1ccc2nc(NC(=O)c3cc4ccccc4o3)sc2c1	GDH-TPI inh 47
COC(=O)C1=C(C)NC(=O)NC1c1ccc(OC)c(OC)c1 (centres undefined)	none (no result: Rv3671c inh, Mtb UGM inh)
COCC(=O)N1CCC(n2nccc2NC(=O)c2ccccc2OC)CC1	none
CCCCCc1c(C)[nH]c2nc3ccccc3n2c1=O	none
Cc1oc2cc3oc(=O)c(CCC(=O)NCCCC(=O)O)c(C)c3cc2c1C	none
CN(C)c1ccc(/C=N/NC(=O)c2nnn(-c3nonc3N)c2CN(C)c2ccccc2)cc1	GDH-TPI inh 30.8
O=C(CSc1ccc([N+](=O)[O-])cn1)Nc1nccs1	GDH-TPI inh 34.5
COc1ccc(Oc2c(C)oc3c(CN(C)C)c(O)ccc3c2=O)cc1	FBA Mtb inh 42.7
O=C(COc1ccc2c3c(c(=O)oc2c1)CCCC3)NCc1cccnc1	none
CCOC(=O)C1=CCC(c2cccc(C)c2)N(S(=O)(=O)c2ccc(C)cc2)C1 (centres undefined)	none (no result: Rv3671c inh, GDH-TPI inh, Mtb UGM inh)
COC(=O)C1=CN(CC2CCCO2)C=C(C(=O)OC)C1c1cccc(O)c1 (centres undefined)	FBA Mtb inh 196
O=S(=O)(c1ccc2ccccc2c1)N1CCN(S(=O)(=O)N2CCCCC2)CC1	none
CCOc1ccc(-c2cc(NC(=O)c3c(F)cccc3F)c(C(=O)O)s2)cc1	GDH-TPI inh 31.7 (no result: Rv3671c inh)
CN(C)CCCNc1oc(/C=C/c2ccccc2)nc1C#N	none
COc1ccccc1COc1ccc2c(C)c(CCC(=O)O)c(=O)oc2c1C	none
C=Cc1ncc(OC)c2c1[nH]c1ccccc12	none
CN(Cc1ccc(Cl)c(Cl)c1)C(=O)C1=CC=CN2CCS(=O)(=O)N=C12	none
COc1ccc(CCCNC(=O)C2Cc3c(-c4cccc(C(C)=O)c4)ccnc3O2)cc1 (centres undefined)	none (no result: Rv3671c inh, Mtb UGM inh)
CCOC(=O)C1=CCN(S(=O)(=O)c2ccccc2Br)C1c1ccc(F)cc1 (centres undefined)	none (no result: Rv3671c inh, GDH-TPI inh, Mtb UGM inh)
COC(=O)c1nc(-c2ccccc2)oc1N1CCOCC1	FBA Mtb inh 146
N#C/C(=N\Nc1c(Cl)cccc1Cl)C(=O)NN	GDH-TPI inh 32
O=c1cc(-c2ccccc2)oc2ccc(Cl)cc12	none (no result: Rv3671c inh, Mtb UGM inh)
CCN(CC)c1ccc2cc(-c3nc4ccccc4[nH]3)c(=O)oc2c1	Mtb UGM inh 30.8
C/C=C(/C)C(=O)OC(C)(C)[C@@H]1Cc2c(ccc3ccc(=O)oc23)O1	FBA Mtb inh active
CCOC(=O)c1csc(NC(=O)c2cc3ccccc3o2)n1	GDH-TPI inh 42.9
CCNC(=O)CC1C(=O)N(c2ccc(C)cc2)C(=O)N1CCc1sccc1C (centres undefined)	none
Cc1c(C(=O)N/N=C/c2ccc(O)cc2)sc(=S)n1C	GDH-TPI inh 43
COc1cccc2cc(-c3nc4ccccc4[nH]3)c(=O)oc12	GDH-TPI inh 31.3
O=C(N/N=C\c1ccc(O)c([N+](=O)[O-])c1)c1ccccc1-n1cccc1	GDH-TPI inh 46.5
N#C/C(=C(/O)CCl)c1nnc2n1CCCCC2	none
CC(=O)c1ccc(N2CCN(S(=O)(=O)c3cn(C)cn3)CC2)cc1	GDH-TPI inh 37.4
CCN(CC)c1ccc(-c2nn3c(-c4n[nH]c5c4CCC5)nnc3s2)cc1	FBA Mtb inh 39.9

Source: PubChem BioAssay (several laboratories)
